In ChEMBL document CHEMBL1961873, “Compounds: GSK PKIS; Assays: Nanosyn kinase panel” (2012):

Key:
[1] = target: Sphingosine kinase 1 (Homo sapiens) (UniProt Q9NYA1); conditions: at 1 µM;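 also: mean SPHK1 inhibition value reported from the GSK PKIS kinase panel screen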
[2] = target: T1, Sphingosine kinase 2 (Homo sapiens) (UniProt Q9NRA0); conditions: at 0.1 µM
T1 sequence (whole entry): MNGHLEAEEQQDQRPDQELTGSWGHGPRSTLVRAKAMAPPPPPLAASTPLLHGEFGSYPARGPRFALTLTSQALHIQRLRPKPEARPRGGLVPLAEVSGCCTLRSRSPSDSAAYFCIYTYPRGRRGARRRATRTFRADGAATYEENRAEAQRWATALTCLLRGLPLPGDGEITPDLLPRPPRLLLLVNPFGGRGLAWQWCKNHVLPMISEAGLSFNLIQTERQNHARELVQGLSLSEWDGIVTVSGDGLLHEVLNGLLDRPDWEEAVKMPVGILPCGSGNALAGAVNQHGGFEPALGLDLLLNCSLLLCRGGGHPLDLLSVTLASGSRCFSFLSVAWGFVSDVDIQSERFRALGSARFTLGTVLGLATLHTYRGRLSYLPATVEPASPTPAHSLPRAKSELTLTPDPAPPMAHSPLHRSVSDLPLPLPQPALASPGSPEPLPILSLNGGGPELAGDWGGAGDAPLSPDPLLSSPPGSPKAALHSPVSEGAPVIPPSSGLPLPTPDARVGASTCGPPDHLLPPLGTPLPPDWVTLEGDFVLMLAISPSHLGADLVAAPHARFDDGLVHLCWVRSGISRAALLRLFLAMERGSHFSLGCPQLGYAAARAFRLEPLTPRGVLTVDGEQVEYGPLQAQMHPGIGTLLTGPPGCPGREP

[3] = target: T1, Sphingosine kinase 2 (Homo sapiens); conditions: at 1 µM
[4] = target: Casein kinase II subunit alpha (Homo sapiens) (UniProt P68400); conditions: at 0.1 µM
Chain of Casein kinase II subunit alpha (Homo sapiens) (P68400 whole entry, looked up): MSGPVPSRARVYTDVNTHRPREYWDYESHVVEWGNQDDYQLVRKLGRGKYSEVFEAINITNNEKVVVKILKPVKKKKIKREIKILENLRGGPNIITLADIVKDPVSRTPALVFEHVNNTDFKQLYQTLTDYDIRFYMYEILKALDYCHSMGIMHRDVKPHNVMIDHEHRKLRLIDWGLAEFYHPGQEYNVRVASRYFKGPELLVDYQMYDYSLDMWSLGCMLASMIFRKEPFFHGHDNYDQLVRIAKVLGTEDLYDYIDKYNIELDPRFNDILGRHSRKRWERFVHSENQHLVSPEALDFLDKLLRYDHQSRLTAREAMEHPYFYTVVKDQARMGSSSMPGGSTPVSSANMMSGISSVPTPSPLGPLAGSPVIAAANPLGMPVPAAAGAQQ

[5] = target: Casein kinase II subunit alpha (Homo sapiens) (UniProt P68400); conditions: at 1 µM
[6] = target: T2, Inhibitor of nuclear factor kappa-B kinase subunit alpha (Homo sapiens) (UniProt O15111); conditions: at 0.1 µM
T2 sequence (whole entry): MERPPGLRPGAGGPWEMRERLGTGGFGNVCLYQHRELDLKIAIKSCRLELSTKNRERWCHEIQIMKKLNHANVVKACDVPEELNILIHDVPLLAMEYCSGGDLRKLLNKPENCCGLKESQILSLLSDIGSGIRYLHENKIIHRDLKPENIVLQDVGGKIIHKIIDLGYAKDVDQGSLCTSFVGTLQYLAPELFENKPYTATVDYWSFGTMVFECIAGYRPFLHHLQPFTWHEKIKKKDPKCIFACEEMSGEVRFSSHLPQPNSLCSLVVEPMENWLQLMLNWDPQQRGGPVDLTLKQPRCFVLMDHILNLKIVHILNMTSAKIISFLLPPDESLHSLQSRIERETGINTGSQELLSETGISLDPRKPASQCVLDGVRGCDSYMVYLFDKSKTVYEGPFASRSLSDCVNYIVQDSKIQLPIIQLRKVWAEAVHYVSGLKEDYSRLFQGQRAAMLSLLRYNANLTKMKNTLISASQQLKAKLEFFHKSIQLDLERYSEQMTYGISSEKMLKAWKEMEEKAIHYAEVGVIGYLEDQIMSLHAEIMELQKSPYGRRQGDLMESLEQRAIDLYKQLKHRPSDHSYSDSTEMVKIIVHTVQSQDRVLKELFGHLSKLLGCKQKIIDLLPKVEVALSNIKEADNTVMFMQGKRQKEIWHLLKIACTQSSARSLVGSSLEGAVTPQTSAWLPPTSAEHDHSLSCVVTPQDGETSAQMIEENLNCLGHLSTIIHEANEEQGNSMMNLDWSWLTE

[7] = target: T2, Inhibitor of nuclear factor kappa-B kinase subunit alpha (Homo sapiens); conditions: at 1 µM
[8] = target: T3, Inhibitor of nuclear factor kappa-B kinase subunit beta (Homo sapiens) (UniProt O14920); conditions: at 0.1 µM
T3 sequence (whole entry): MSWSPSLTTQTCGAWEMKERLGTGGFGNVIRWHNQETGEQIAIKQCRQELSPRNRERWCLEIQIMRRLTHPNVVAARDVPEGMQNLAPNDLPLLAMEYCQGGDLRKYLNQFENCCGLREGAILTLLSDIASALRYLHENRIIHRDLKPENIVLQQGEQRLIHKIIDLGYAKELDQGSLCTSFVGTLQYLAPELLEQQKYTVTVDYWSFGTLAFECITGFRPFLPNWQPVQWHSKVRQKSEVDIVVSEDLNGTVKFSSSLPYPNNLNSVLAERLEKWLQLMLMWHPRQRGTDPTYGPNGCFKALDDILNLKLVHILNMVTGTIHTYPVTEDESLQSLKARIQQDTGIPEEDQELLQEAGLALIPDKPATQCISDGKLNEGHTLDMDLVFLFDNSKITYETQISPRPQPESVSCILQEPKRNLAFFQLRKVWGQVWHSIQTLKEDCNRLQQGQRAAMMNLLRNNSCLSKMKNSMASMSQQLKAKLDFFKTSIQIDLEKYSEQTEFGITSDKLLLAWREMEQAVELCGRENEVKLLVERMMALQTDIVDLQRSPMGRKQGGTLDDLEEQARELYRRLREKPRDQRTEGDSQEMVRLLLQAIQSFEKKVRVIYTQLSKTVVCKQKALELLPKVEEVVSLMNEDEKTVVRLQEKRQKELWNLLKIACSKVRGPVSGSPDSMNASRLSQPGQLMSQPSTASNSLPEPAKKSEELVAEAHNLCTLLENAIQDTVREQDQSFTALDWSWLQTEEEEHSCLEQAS

[9] = target: T3, Inhibitor of nuclear factor kappa-B kinase subunit beta (Homo sapiens); conditions: at 1 µM
[10] = target: T4, Inhibitor of nuclear factor kappa-B kinase subunit epsilon (Homo sapiens) (UniProt Q14164); conditions: at 0.1 µM
T4 sequence (whole entry): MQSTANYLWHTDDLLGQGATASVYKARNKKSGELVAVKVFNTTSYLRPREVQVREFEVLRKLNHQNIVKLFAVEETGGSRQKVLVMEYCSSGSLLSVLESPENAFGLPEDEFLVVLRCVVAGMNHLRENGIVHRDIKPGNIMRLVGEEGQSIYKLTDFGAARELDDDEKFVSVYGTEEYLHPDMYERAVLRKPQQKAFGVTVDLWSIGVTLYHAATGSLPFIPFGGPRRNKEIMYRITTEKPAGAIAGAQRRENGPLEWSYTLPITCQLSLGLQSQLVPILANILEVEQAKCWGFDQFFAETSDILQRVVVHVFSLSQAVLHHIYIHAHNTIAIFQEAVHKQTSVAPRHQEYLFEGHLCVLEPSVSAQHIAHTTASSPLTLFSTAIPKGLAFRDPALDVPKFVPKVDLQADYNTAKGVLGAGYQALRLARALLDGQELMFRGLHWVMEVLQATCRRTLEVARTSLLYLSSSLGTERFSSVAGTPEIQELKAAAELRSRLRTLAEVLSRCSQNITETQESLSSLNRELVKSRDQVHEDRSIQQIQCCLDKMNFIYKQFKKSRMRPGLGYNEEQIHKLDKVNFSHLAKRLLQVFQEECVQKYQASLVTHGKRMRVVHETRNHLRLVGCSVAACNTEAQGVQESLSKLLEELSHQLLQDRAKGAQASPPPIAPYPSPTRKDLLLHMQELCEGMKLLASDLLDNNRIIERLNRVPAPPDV

[11] = target: T4, Inhibitor of nuclear factor kappa-B kinase subunit epsilon (Homo sapiens); conditions: at 1 µM
[12] = target: T5, Serine/threonine-protein kinase Nek1 (Homo sapiens) (UniProt Q96PY6); conditions: at 0.1 µM
T5 sequence (whole entry): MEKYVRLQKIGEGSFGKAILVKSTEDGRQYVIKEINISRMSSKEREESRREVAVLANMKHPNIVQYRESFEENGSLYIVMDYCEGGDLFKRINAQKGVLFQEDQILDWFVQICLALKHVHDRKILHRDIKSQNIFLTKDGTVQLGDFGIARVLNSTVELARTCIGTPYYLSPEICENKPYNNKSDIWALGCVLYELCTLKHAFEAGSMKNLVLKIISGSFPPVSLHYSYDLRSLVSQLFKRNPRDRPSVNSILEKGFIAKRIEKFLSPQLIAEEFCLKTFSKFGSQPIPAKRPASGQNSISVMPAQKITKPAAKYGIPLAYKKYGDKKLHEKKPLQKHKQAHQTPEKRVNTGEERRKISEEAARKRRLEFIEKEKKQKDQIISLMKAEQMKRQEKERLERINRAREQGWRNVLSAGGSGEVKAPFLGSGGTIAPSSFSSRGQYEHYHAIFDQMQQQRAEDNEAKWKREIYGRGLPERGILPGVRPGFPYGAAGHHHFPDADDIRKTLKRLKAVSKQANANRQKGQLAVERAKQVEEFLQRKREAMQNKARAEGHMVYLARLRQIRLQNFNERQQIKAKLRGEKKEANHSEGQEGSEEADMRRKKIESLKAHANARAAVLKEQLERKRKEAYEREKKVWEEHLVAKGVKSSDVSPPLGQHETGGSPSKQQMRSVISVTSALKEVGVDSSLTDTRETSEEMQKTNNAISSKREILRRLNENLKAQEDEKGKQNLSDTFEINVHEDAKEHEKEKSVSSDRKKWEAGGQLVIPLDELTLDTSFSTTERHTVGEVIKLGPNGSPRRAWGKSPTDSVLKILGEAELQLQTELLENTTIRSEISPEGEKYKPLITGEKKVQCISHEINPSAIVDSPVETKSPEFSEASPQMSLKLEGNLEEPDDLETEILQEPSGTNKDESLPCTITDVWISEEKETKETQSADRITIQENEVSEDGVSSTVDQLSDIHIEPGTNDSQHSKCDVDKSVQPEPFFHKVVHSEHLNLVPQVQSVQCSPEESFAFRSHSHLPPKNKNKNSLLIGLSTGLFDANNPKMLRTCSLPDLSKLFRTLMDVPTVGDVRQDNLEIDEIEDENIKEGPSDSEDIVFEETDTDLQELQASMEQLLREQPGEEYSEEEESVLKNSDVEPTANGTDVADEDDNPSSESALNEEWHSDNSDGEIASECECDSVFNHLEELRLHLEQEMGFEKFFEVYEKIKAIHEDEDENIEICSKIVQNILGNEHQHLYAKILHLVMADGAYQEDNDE

[13] = target: T5, Serine/threonine-protein kinase Nek1 (Homo sapiens); conditions: at 1 µM
[14] = target: T6, Serine/threonine-protein kinase Nek2 (Homo sapiens) (UniProt P51955); conditions: at 0.1 µM
T6 sequence (whole entry): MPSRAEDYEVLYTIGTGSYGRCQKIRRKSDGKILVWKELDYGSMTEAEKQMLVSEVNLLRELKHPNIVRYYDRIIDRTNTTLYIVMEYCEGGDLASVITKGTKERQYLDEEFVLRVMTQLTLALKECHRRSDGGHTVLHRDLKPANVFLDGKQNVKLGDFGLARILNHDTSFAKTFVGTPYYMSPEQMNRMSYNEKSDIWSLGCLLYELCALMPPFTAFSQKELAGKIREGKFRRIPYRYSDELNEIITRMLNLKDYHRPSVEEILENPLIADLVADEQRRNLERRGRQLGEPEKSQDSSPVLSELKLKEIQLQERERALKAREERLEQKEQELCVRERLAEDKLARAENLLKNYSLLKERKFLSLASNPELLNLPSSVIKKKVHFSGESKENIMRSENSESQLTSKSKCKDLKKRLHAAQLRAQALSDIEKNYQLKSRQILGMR

[15] = target: T6, Serine/threonine-protein kinase Nek2 (Homo sapiens); conditions: at 1 µM
[16] = target: Serine/threonine-protein kinase Nek6 (Homo sapiens) (UniProt Q9HC98); conditions: at 0.1 µM
Chain of Serine/threonine-protein kinase Nek6 (Homo sapiens) (Q9HC98 whole entry): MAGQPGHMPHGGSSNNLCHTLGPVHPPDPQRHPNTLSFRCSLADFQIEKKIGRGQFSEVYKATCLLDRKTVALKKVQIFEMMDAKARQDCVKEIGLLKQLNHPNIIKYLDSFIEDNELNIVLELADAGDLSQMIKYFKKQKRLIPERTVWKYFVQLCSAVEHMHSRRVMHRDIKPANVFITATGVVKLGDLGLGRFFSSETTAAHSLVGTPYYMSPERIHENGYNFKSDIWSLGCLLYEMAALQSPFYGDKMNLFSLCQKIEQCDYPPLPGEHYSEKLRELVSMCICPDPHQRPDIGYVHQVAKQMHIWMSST

[17] = target: Serine/threonine-protein kinase Nek6 (Homo sapiens) (UniProt Q9HC98); conditions: at 1 µM
[18] = target: Serine/threonine-protein kinase Nek7 (Homo sapiens) (UniProt Q8TDX7); conditions: at 0.1 µM
Chain of Serine/threonine-protein kinase Nek7 (Homo sapiens) (Q8TDX7 whole entry, looked up): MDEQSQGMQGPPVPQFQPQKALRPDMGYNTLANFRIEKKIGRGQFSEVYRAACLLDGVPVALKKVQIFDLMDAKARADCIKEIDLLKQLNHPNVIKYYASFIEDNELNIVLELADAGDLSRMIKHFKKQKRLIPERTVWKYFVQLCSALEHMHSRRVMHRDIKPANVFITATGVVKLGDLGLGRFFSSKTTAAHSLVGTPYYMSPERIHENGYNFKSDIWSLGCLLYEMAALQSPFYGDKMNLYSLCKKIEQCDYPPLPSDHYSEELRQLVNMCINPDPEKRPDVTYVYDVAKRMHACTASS

[19] = target: Serine/threonine-protein kinase Nek7 (Homo sapiens) (UniProt Q8TDX7); conditions: at 1 µM
[20] = target: T7, Serine/threonine-protein kinase Nek9 (Homo sapiens) (UniProt Q8TD19); conditions: at 0.1 µM;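 also: reported value is the mean percent inhibition of NEK9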
T7 sequence (whole entry): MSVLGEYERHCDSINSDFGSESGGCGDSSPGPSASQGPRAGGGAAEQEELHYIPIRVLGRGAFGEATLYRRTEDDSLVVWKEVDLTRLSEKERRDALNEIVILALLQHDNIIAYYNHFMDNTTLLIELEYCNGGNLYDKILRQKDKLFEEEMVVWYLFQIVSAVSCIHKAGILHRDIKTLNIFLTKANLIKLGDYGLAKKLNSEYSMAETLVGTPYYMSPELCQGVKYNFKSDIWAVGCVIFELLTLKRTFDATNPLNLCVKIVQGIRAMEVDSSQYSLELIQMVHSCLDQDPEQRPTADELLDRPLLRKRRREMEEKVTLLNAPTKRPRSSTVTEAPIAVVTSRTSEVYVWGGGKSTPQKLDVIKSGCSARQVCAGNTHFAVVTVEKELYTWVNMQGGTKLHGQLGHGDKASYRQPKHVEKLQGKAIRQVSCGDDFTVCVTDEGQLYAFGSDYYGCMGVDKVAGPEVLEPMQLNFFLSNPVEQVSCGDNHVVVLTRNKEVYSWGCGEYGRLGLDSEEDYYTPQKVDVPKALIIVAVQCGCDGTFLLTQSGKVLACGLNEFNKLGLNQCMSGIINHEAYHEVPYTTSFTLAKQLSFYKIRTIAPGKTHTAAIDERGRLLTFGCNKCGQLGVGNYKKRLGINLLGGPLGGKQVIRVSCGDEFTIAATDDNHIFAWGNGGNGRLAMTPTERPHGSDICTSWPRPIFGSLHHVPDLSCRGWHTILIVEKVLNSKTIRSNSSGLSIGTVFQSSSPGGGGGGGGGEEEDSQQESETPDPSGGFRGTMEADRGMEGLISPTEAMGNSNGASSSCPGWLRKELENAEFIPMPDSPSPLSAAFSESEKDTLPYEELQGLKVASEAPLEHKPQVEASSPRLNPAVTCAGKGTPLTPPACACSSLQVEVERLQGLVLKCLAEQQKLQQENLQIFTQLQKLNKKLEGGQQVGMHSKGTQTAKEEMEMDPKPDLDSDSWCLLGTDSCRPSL

Chain of Sphingosine kinase 1 (Homo sapiens) (Q9NYA1 whole entry): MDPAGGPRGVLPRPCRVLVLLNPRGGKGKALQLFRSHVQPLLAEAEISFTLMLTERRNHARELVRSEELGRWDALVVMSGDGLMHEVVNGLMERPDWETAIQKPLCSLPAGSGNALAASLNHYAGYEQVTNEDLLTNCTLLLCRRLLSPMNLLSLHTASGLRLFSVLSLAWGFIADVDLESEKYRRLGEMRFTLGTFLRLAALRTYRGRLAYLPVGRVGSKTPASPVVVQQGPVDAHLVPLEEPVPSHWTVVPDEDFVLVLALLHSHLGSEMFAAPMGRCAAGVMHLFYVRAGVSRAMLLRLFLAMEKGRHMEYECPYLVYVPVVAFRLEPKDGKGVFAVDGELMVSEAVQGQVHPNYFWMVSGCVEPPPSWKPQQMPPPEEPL

Structure (SMILES)	inhibition [1] [%]	inhibition [2] [%]	inhibition [3] [%]	inhibition [4] [%]	inhibition [5] [%]	inhibition [6] [%]	inhibition [7] [%]	inhibition [8] [%]	inhibition [9] [%]	inhibition [10] [%]	inhibition [11] [%]	inhibition [12] [%]	inhibition [13] [%]	inhibition [14] [%]	inhibition [15] [%]	inhibition [16] [%]	inhibition [17] [%]	inhibition [18] [%]	inhibition [19] [%]	inhibition [20] [%]
Cc1nc(-c2ccccc2)n2nc(NCCCN3CCOCC3)ncc12	-2.26	-1.13	-0.14	13.3	6.84	-0.66	5.55	2.75	4.98	4.87	6.26	1.82	1.68	3.14	1.97	-0.18	3.25	1.2	2.34	7.69
Oc1cccc(-c2nc(-c3ccccc3)[nH]c2-c2ccncc2)c1	-1.58	0.02	-1.65	3.96	9.51	2.95	5.47	5.25	3.12	5.43	4.72	2.81	3.39	3.98	4.3	-0.13	4.45	4.5	5.32	9.92
